This note sets out measurements from PubChem BioAssay (EPA / NIEHS).

Calls of active or inactive are those of the source. Rule for the calls: active = hit-call score of the fitted dose curve at least 0.9, where 1 is the maximum; inactive = score below 0.9.

Common to all, as to conditions: mRNA level, 48 h; actives raise or lower the signal
Read-out in experiment [1]: Fatty acid synthase (Homo sapiens) (UniProt P49327)
Put plainly: LTEA_HepaRG_FASN: Life Technologies and Expression Analysis (LTEA) Assay for Fatty Acid Synthase (FASN) using HepaRG (AID 2283448). In outline: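 Cells were plated, cultured 48 h, switched to serum-free induction medium, then dosed in duplicate (max 100 uM, half-log dilutions, 0.5% DMSO) for 48 h. RNA was then isolated and FASN quantified by qRT-PCR.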

Read-out in experiment [2]: Cyclin D2 (CCND2), CCND2 (gene 894)
Kind of experiment: LTEA_HepaRG_CCND2: Life Technologies and Expression Analysis (LTEA) Assay for Cyclin D2 (CCND2) using HepaRG (AID 2283449). The method in brief:
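CCND2 transcript levels, quantified by qRT-PCR and normalised to three housekeeping genes, were fitted bidirectionally against 0.5% DMSO. HepaRG cultures were dosed 48 h in duplicate with an 8-point half-log series up to 100 uM.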

Read-out in experiment [3]: Cyclin Dependent Kinase Inhibitor 1A (CDKN1A), CDKN1A (gene 1026)
Kind of experiment: LTEA_HepaRG_CDKN1A: Life Technologies and Expression Analysis (LTEA) Assay for Cyclin Dependent Kinase Inhibitor 1A (CDKN1A) using HepaRG (AID 2283450). In outline:
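Differentiated HepaRG cells in serum-free induction medium, exposed 48 h in duplicate to eight half-log concentrations up to 100 uM in 0.5% DMSO. mRNA measured by TaqMan qRT-PCR, normalized to ACTB, GAPDH, POLR2A; bidirectional fit versus DMSO.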

Read-out in experiment [4]: Cyclin D1 (CCND1), CCND1 (gene 595)
Kind of experiment: LTEA_HepaRG_CCND1: Life Technologies and Expression Analysis (LTEA) Assay for Cyclin D1 (CCND1) using HepaRG (AID 2283451).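 For AC50: TaqMan qRT-PCR transcript level normalised to ACTB GAPDH and POLR2A housekeeping genes.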 In outline:
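Differentiated HepaRG cells exposed 48 h in serum-free induction medium to eight half-log concentrations from 100 uM top, 0.5% DMSO, duplicates. CCND1 mRNA measured by Fluidigm TaqMan qRT-PCR, normalised to ACTB, GAPDH, POLR2A; bidirectional fit.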

Read-out in experiment [5]: catalase (CAT), CAT (gene 847)
Put plainly: LTEA_HepaRG_CAT: Life Technologies and Expression Analysis (LTEA) Assay for catalase (CAT) using HepaRG (AID 2283452). In outline:
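Expression of CAT was quantified by TaqMan qRT-PCR with ACTB/GAPDH/POLR2A normalization after 48 h chemical exposure of HepaRG. Eight-point half-log series, top 100 uM, in 0.5% DMSO; gain or loss fitted against vehicle.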

Read-out in experiment [6]: flavin-containing dimethylaniline monooxygenases 3 (FMO3), FMO3 (gene 2328)
Put plainly: LTEA_HepaRG_FMO3: Life Technologies and Expression Analysis (LTEA) Assay for flavin-containing dimethylaniline monooxygenases 3 (FMO3) using HepaRG (AID 2283453). In outline: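 FMO3 transcript quantified by TaqMan qRT-PCR against three housekeeping genes after 48 h chemical exposure of HepaRG cells. Eight-point half-log series, top 100 uM, 0.5% DMSO vehicle; phenobarbital 1mM induction control; up- or down-regulation fitted.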

Read-out in experiment [7]: CFLAR gene, CFLAR (gene 8837)
Put plainly: LTEA_HepaRG_CFLAR: Life Technologies and Expression Analysis (LTEA) Assay for CFLAR gene using HepaRG (AID 2283455). In outline:
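Transcript level by qRT-PCR (normalized to ACTB, GAPDH and POLR2A) after 48 h chemical exposure of HepaRG cells, top concentration 100 uM with half-log steps, 0.5% DMSO vehicle, duplicates; fitted bidirectionally against DMSO baseline.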

Read-out in experiment [8]: Forkhead box O1 (FOXO1), FOXO1 (gene 2308)
Put plainly: LTEA_HepaRG_FOXO1: Life Technologies and Expression Analysis (LTEA) Assay for Forkhead box O1 (FOXO1) using HepaRG (AID 2283456). The method in brief: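 FOXO1 transcript quantified by qRT-PCR after 48 h chemical exposure (top 100 uM, half-log steps, 0.5% DMSO) of HepaRG cells, housekeeping-normalized (ACTB/GAPDH/POLR2A). Changes fitted in both directions relative to vehicle.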

Read-out in experiment [9]: growth arrest and DNA damage 45 (GADD45A), GADD45A (gene 1647)
Put plainly: LTEA_HepaRG_GADD45A: Life Technologies and Expression Analysis (LTEA) Assay for growth arrest and DNA damage 45 (GADD45A) using HepaRG (AID 2283458). In outline:
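Transcript induction or loss, quantified by TaqMan qRT-PCR against three housekeeping genes, is the read-out. HepaRG cells received chemicals for 48 h across eight half-log concentrations from 100 uM in 0.5% DMSO; gain and loss fitted relative to DMSO.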

Read-out in experiment [10]: Forkhead box O3 (FOXO3), FOXO3 (gene 2309)
Kind of experiment: LTEA_HepaRG_FOXO3: Life Technologies and Expression Analysis (LTEA) Assay for Forkhead box O3 (FOXO3) using HepaRG (AID 2283459). The method in brief:
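FOXO3 transcript measured by qRT-PCR (normalized to ACTB, GAPDH, POLR2A) after 48 h exposure of HepaRG cells in serum-free induction medium. Duplicates, eight half-log concentrations up to 100 uM, 0.5% DMSO; gain or loss fitted against DMSO.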

Read-out in experiment [11]: ABC Transporter (ABCB1), ABCB1 (gene 5243)
Put plainly: LTEA_HepaRG_ABCB1: Life Technologies and Expression Analysis (LTEA) Assay for ABC Transporter (ABCB1) using HepaRG (AID 2283460). The method in brief: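 ABCB1 transcript level measured by TaqMan qRT-PCR against three housekeeping genes after 48 h chemical exposure of differentiated HepaRG cells. Top concentration 100 uM, half-log steps, eight points, 0.5% DMSO vehicle; bidirectional fit relative to DMSO.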

Read-out in experiment [12]: growth arrest and DNA damage 45 (GADD45B), GADD45B (gene 4616)
Kind of experiment: LTEA_HepaRG_GADD45B: Life Technologies and Expression Analysis (LTEA) Assay for growth arrest and DNA damage 45 (GADD45B) using HepaRG (AID 2283461). The method in brief: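 Differentiated human HepaRG cells in serum-free induction medium exposed 48 h in duplicate to eight concentrations, top 100 uM, half-log steps, 0.5% DMSO. GADD45B mRNA by TaqMan qRT-PCR, normalized to ACTB, GAPDH, POLR2A; bidirectional fit versus DMSO.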

Read-out in experiment [13]: ABC Transporter (ABCB11), ABCB11 (gene 8647)
Kind of experiment: LTEA_HepaRG_ABCB11: Life Technologies and Expression Analysis (LTEA) Assay for ABC Transporter (ABCB11) using HepaRG (AID 2283463). In outline:
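ABCB11 transcript levels quantified by TaqMan qRT-PCR against three housekeeping genes after 48 h chemical exposure of HepaRG cultures. Concentrations up to 100 uM in half-log steps, 0.5% DMSO vehicle; both induction and suppression scored.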

Read-out in experiment [14]: Broad substrate specificity ATP-binding cassette transporter ABCG2 (Homo sapiens) (UniProt Q9UNQ0)
Kind of experiment: LTEA_HepaRG_ABCG2: Life Technologies and Expression Analysis (LTEA) Assay for ABC Transporter (ABCG2) using HepaRG (AID 2283465). In outline:
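ABCG2 transcript was quantified by TaqMan qRT-PCR against three housekeeping genes in HepaRG cells. Cells were treated in duplicate for 48 h across an 8-point half-log series up to 100 uM, with 0.5% DMSO vehicle. Gain or loss versus DMSO was fit.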

Read-out in experiment [15]: ATP-citrate lyase (ACLY), ACLY (gene 47)
Put plainly: LTEA_HepaRG_ACLY: Life Technologies and Expression Analysis (LTEA) Assay for ATP-citrate lyase (ACLY) using HepaRG (AID 2283466). In outline:
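ACLY mRNA quantified by qRT-PCR on Fluidigm arrays against three housekeeping genes, after 48 h chemical treatment of HepaRG cells (top concentration 100 uM, half-log steps, 0.5% DMSO vehicle). Up- or down-regulation fitted relative to DMSO.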

Read-out in experiment [16]: Peroxisomal acyl-coenzyme A oxidase 1 (ACOX1) gene, ACOX1 (gene 51)
Kind of experiment: LTEA_HepaRG_ACOX1: Life Technologies and Expression Analysis (LTEA) Assay for Peroxisomal acyl-coenzyme A oxidase 1 (ACOX1) gene using HepaRG (AID 2283467). The method in brief:
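ACOX1 transcript levels were quantified by TaqMan qRT-PCR against three housekeeping genes after 48 h chemical exposure of differentiated human HepaRG cells. Exposure used eight half-log steps topping at 100 uM, 0.5% DMSO vehicle, in duplicate. Bidirectional curve fits were made relative to DMSO.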

Read-out in experiment [17]: Alkaline Phosphatase, Placental (ALPP) gene, ALPP (gene 250)
Kind of experiment: LTEA_HepaRG_ALPP: Life Technologies and Expression Analysis (LTEA) Assay for Alkaline Phosphatase, Placental (ALPP) gene using HepaRG (AID 2283468). In outline: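 HepaRG cells plated 48 h, then exposed in duplicate for 48 h in serum-free induction medium to 8-point half-log series from 100 uM in 0.5% DMSO. ALPP mRNA by TaqMan qRT-PCR, normalized to ACTB/GAPDH/POLR2A; bidirectional fit versus DMSO.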

Sequence of Fatty acid synthase (Homo sapiens) (P49327 whole entry, looked up): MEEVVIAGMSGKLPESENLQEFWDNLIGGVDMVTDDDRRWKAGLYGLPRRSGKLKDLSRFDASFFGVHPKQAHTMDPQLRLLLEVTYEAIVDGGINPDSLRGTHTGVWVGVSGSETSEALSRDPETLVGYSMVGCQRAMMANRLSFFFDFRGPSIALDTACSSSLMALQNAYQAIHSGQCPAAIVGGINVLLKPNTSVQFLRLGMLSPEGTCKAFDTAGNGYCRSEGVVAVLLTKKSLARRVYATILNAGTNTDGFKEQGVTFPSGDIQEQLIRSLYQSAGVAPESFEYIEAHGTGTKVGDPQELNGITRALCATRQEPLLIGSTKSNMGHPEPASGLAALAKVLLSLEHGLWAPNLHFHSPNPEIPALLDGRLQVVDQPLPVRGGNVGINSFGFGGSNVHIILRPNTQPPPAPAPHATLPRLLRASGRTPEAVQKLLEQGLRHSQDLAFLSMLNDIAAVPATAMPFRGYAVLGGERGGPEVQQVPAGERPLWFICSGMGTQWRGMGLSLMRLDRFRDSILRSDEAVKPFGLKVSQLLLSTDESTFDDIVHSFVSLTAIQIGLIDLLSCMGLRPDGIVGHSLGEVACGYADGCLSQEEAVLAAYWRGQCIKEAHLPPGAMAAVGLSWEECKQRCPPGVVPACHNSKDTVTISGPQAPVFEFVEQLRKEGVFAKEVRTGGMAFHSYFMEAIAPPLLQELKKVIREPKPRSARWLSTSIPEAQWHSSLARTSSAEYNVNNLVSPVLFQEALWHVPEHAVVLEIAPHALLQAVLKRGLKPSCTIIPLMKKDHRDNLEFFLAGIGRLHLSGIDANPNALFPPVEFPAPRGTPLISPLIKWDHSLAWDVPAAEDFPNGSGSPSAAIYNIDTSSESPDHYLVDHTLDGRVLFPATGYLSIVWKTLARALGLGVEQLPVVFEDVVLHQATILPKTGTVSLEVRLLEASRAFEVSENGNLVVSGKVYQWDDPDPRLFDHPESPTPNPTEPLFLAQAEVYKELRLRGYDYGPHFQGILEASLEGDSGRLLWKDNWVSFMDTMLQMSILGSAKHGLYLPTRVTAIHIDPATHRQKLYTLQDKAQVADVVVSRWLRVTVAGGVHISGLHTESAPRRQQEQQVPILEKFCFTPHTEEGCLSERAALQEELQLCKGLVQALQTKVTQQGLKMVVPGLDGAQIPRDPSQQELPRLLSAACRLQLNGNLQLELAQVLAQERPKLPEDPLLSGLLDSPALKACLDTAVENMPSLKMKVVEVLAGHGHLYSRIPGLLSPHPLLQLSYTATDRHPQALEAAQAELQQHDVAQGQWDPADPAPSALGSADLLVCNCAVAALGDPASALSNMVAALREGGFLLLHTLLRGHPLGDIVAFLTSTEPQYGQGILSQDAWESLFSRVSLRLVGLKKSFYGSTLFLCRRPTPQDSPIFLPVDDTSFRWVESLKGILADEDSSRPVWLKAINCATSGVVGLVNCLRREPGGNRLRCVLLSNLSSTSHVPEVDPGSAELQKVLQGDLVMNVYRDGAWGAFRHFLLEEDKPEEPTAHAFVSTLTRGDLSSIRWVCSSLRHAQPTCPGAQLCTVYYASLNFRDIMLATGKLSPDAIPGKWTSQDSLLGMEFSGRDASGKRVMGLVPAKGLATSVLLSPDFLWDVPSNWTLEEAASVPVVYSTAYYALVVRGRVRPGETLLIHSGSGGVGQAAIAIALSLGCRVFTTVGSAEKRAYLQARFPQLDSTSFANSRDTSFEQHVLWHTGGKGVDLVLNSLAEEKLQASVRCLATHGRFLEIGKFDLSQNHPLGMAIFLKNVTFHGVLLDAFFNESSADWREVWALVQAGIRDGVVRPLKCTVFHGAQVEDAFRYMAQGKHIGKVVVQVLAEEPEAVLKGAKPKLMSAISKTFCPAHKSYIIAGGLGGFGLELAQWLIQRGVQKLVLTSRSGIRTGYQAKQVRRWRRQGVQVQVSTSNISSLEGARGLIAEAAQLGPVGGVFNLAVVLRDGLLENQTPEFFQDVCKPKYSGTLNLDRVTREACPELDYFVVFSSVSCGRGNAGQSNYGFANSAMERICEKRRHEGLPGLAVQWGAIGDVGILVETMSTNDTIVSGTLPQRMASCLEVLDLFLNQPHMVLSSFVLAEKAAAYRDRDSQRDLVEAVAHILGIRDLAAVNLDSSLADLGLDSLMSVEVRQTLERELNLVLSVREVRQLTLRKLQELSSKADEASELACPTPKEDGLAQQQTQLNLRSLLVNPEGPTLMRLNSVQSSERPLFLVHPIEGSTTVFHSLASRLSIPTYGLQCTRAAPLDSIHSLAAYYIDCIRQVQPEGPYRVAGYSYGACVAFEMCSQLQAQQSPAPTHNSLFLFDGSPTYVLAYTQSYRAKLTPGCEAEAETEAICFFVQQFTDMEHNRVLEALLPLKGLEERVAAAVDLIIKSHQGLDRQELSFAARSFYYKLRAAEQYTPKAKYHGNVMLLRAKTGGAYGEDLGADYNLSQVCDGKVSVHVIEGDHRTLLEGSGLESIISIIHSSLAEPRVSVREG
Sequence of Broad substrate specificity ATP-binding cassette transporter ABCG2 (Homo sapiens) (Q9UNQ0 whole entry, looked up): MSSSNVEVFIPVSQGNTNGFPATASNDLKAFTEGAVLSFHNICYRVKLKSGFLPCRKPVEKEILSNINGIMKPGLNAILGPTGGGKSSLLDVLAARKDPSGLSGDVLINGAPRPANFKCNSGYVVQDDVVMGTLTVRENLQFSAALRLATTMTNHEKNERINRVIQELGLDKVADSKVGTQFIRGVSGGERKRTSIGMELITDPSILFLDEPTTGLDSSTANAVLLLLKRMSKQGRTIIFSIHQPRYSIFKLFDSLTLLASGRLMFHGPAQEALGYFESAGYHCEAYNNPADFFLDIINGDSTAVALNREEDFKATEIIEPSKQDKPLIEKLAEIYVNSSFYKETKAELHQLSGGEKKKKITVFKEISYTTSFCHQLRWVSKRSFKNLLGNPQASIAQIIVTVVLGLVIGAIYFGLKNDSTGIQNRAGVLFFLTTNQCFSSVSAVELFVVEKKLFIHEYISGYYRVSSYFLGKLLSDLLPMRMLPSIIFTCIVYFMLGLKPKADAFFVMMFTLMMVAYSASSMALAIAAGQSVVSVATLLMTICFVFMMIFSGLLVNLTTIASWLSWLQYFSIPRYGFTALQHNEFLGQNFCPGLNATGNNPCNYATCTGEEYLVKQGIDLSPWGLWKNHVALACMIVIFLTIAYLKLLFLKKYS

Broadly, the AC50 is the concentration at which the activity in the assay is half-maximal. As to `CCC(=O)C(CC(C)N(C)C)(c1ccccc1)c1ccccc1` (stereo not given), the molecule was classed as inactive in [1], in experiment [2], in experiment [3], in experiment [4], in experiment [5] and in [7]. Besides, the molecule was called inactive in experiment [8], in experiment [9], in experiment [10], in experiment [11], in experiment [12] and in experiment [13]. Further, the result in experiment [14], in experiment [15], in experiment [16] and in experiment [17] was inactive. The concentration at half-maximal activity (AC50) in [6] was 46.7 µM (active).
As for `Cn1sc(Cl)cc1=O`, the molecule was called inactive in experiment [1], in experiment [2], in experiment [3], in experiment [4], in [5] and in experiment [6]. The call in experiment [7], in experiment [8], in experiment [9], in [10], in [11] and in experiment [12] was inactive. Also, the molecule was classed as inactive in experiment [13], in experiment [14], in experiment [15], in experiment [16] and in experiment [17].
`ClC1(Cl)C2(Cl)C3(Cl)C4(Cl)C(Cl)(Cl)C5(Cl)C3(Cl)C1(Cl)C5(Cl)C24Cl` (stereo not given): the AC50 in experiment [1] was 3.24 µM (active); in experiment [15], 5.15 µM (active). In addition, the molecule was called inactive in [2], in [3], in experiment [4], in experiment [5], in [6] and in experiment [7]. Moreover, the result in experiment [8], in experiment [9], in experiment [10], in [11], in experiment [12] and in [13] was inactive. The outcome in [14], in [16] and in experiment [17] was inactive.
In the case of `CCN1CCC2(CC1)COc1cc3c(cc12)N(C(=O)c1ccc(-c2ccc(-c4nnc(C)o4)cc2C)cc1)CC3`, the AC50 in [1] is 29.9 µM (active); in [2], 46.8 µM (active); in experiment [3], 84.6 µM (active); in [4], 30.8 µM (active); in [5], 21.1 µM (active); in experiment [6], 13.8 µM (active). The AC50 in experiment [7] was 29.2 µM (active); in experiment [8] it was 27.7 µM (active); in experiment [9], 75.3 µM (active); in [10], 17.4 µM (active); in experiment [11], 17.4 µM (active); in experiment [12] it was 12.5 µM (active). For the same molecule, the AC50 in experiment [15] was 21.5 µM (active); in experiment [16] it was 30.2 µM (active). In addition, the outcome in experiment [13], in [14] and in experiment [17] was inactive.
Take `O=C(O)C(F)(F)C(F)(F)C(F)(F)C(F)(F)C(F)(F)C(F)(F)C(F)(F)C(F)(F)C(F)(F)C(F)(F)F`: the result in experiment [1], in experiment [2], in [3], in experiment [4], in experiment [5] and in experiment [7] was inactive. Moreover, the outcome in [8], in [9], in experiment [11], in experiment [12], in [14] and in experiment [15] was inactive. The call in [16] and in [17] was inactive. The values for the AC50 in experiment [6], in experiment [10] and in [13] were 69.1 µM (active), 47.8 µM (active) and 13.7 µM (active), respectively.
